# p53 reactivator: mutant p53 re-activation in reporter cells; H1299 p53-A138V BP100-luciferase reporter, luminescence, 24 h; Potency, µM (doses to about 92.2 µM), without a hit: top-dose activity change, positive = activation, actives largely listed as activators; 320,000 compounds, 0.063% hits; note: potency is the fitted concentration of half-maximal effect; % of control where 0% means no effect; nearly all actives have a fitted effect of over 45% in size
#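 p53-null H1299 cells stably carrying temperature-sensitive p53-A138V and a BP100-luciferase reporter were pinned with compounds (4-point, 1:5 series) and held 24 hrs at 37 deg C. Luminescence was read 10 min after detection reagent.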
# GLP1R inv ag: inverse agonists of human GLP-1 receptor | P43220 | HEK293 GLP-1R CRE-luciferase, luminescence, 24 h; GLP-1R form is constitutively active | Potency, µM (titrated, usually from 38.3 µM), without a hit: top-dose activity change, negative = inhibition, actives largely listed as inhibitors | 410,000 compounds, 1.6% hits; note: potency is the fitted concentration of half-maximal effect; % is set by controls: 0 for no effect and ±100 for the full control effect; nearly all actives have a fitted effect of over 55% in size
#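 Stable HEK293 clone (constitutively active GLP-1R + cAMP-response luciferase); 200 cells/uL plated, 12 h pre-culture, compound 24 hr, 37 deg C/5% CO2; detection reagent 12 min RT; luminescence.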
# LDHA inh: inhibitors of human lactate dehydrogenase A | P00338 | purified LDHA, NADH/diaphorase-resazurin fluorescence; hits give low values | activity change, % (values are at about 110 or 230 µM) | 480,000 compounds, 0.15% hits | AID 1347041; in the data active = activity change below about -30%; inconclusive = mostly about -25% to -30%;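 note: plate controls were DMSO wells for no effect and wells without enzyme for full effect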
#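 Resorufin fluorescence (ex540/em590), read at 0 and 20 min after diaphorase/resazurin addition, reports the NADH left after a 5 min room-temperature reaction of 2 nM human LDH5 with 0.06 mM NADH and 0.2 mM pyruvate.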
# ClpP mod: qHTS Assay for Activators of ClpP | Potency, µM (doses to about 57.5 µM), inactives show at the highest dose activity change, negative = active | AID 651965, 2013 | 340,000 compounds, 1.9% hits | ATP-dependent Clp protease proteolytic subunit (Bacillus subtilis (strain 168)), P80244 | purified B. subtilis ClpP, FRET peptide cleavage, 20 min; active = well fitted falling curve with a large enough effect; inconclusive = small, poorly fitted or top-dose-only effect; inactive = no such curve, though single readings can be large or run the other way; note: potency is the fitted concentration of half-maximal effect; the source files actives as falling curves though it sought activators and does not explain the sign; nearly all actives have a fitted effect of over 65% in size
#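 ClpP 10 microg/mL final, pH 8 Tris/KCl buffer with BSA, glycerol, Tween-20; compound pinned in; FRET-FV substrate; RT 20 min; Ex320/Em430; ΔFRET vs ADEP 5.8 microM, DMSO, no enzyme.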
# HEK293 tox: cytotoxic in the GLP-1 receptor inverse agonist counter-screen; HEK293 cAMP-luciferase reporter cells, luminescence, 24 h; 410,000 compounds, 0.13% hits; Potency, µM (titrated, usually from 38.3 µM), inactives show top-dose activity change, negative = inhibition, hits mostly inhibitors;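 note: loss of luciferase light is scored as toxicity; potency is the fitted concentration of half-maximal effect; % is set by controls: 0 for no effect and ±100 for the full control effect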
#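 Quantitative HTS format, 1536 wells, 200 cells/uL seeded. Compounds: 23 nL, 24 h, 37 °C. Detection: luciferase reagent, luminescence at 12 min RT; decreased signal taken as cytotoxic.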
# GLP-1R agonist: agonists of human GLP-1 receptor; 380,000 compounds, 0.007% hits; Potency, µM (series often up to 45.6 µM), for the others: at the top dose activation, hits mostly activators; HEK293 GLP-1R CRE-luciferase, luminescence, 4-6 h; cells express a hypersensitive GLP-1R form; P43220; note: potency is the fitted concentration of half-maximal effect; % of control where 0% means no effect
# Numbers without * were called inactive; ? = inconclusive; . = no result shown. Sampled rows, rich in hits. Any-hit rate of the full collection: about 2.9%. Unless noted, calls come from the whole dose curve; as a rule, active = well fitted curve in the direction sought with a large enough effect; inconclusive = small, poorly fitted or top-dose-only effect, or another doubt; inactive = no such curve, though single readings can be large; an effect the other way counts as inactive or inconclusive.
SMILES,p53 reactivator,GLP1R inv ag,LDHA inh,ClpP mod,HEK293 tox,GLP-1R agonist
CN(Cc1ccccc1)S(=O)(=O)c1ccc(NC(=S)NC(=O)C2CCCCC2)cc1,1.6%,2.51µM*,-4.7,-1.8%,5.0%,3.2%
COc1cccc(C(=O)NCCS(=O)(=O)NCc2cccs2)c1,0.7%,?,-4.9,-6.0%,-14.0%,8.0%
CCN(CCCNC(=O)C1CCN(S(=O)(=O)N2CCC3(CC2)OCCO3)CC1)c1ccccc1,-2.2%,-9.3%,4.2,-0.5%,-13.7%,-0.1%
O=C(OCC(=O)c1c[nH]c2ccccc12)c1ccc(Br)o1,15.6%,4.2%,5.0,-0.1%,-3.2%,0.1%
CCOC(=O)c1[nH]c2ccccc2c1NC(=O)CCN1CCCC(C)C1 (configuration not stated),.,.,3.8,.,.,.
Cn1c(SCc2n[nH]c(=S)n2-c2ccccc2)nnc1-c1ccccc1,-4.8%,0.0%,-7.3,-16.6%,0.8%,-4.0%
C/C(=N\NC(=O)c1ccncc1)c1cc2ccccc2oc1=O,-5.3%,?,3.0,2.0%,?,-3.6%
COC(=O)[C@H]1Cc2c([nH]c3ccccc23)[C@H](c2ccccc2)N1,5.2%,-20.4%,-0.5,-4.2%,-3.9%,7.6%
CC1(C)CC(=O)c2cc(OCC(=O)N3CCCCCC3)ccc2O1,?,0.0%,0.5,28.2µM*,4.8%,-11.9%
COc1ccccc1CNC(=O)c1c(N)n(CCCN2CCOCC2)c2nc3ccccc3nc12,-11.2%,0.0%,1.9,?,59.3%,5.5%
C=C(C)Cn1c(SCC)nc2ccccc2c1=O,1.8%,?,-1.5,-0.4%,-0.2%,3.1%
Cc1ccc(Cc2nc3ccccc3nc2SCC(=O)N2CCN(c3ccccc3)CC2)cc1,.,3.3%,-3.3,-5.0%,12.5%,.
COc1ccc(NC(=O)CN2CCN(C(=O)c3ccco3)CC2)c(OC)c1,-5.5%,0.6%,-12.5,-1.9%,-1.9%,-1.7%
O=C(Nc1cc(F)ccc1F)C1CCN(c2nc3ccccc3n3cccc23)CC1,.,7.7%,-4.2,?,-2.2%,.
CCOc1ccccc1CN1CCN(Cc2cc3ccccc3[nH]2)CC1CCO (configuration not stated),-1.9%,10µM*,-5.5,.,-25.2%,12.6%
O=C1C2C3C=CC(C3)C2C(=O)N1c1ccncc1 (configuration not stated),2.9%,0.8%,-1.1,?,-0.1%,-12.1%
CN(C)c1oc(-c2ccc(OCc3ccccc3)cc2)nc1C#N,?,-9.1%,-0.8,12.6µM*,17.6%,5.8%
CCOC(=O)c1c(NC(=O)c2ccccc2C)sc2c1CCCC2,.,9.4%,4.9,31.6µM*,5.0%,.
CC(C)(C)OC(=O)N1CCC(c2c(C(=O)Nc3cccc(C(F)(F)F)c3)cnn2-c2ccc(F)cc2F)CC1,.,5.01µM*,0.9,-13.2%,4.3%,.
COc1ccc(N2CCN(c3ncnc4scc(-c5ccccc5)c34)CC2)cc1,-4.3%,6.31µM*,-3.2,.,-7.1%,11.9%
COc1ccc(CN2CCN(Cc3cccc(Oc4ccccc4)c3)CC2)c(OC)c1OC,4.8%,?,-12.7,0.1%,5.0%,7.9%
CN(C)CCCC1(O)c2ccccc2C=Cc2ccccc21,-11.3%,-6.3%,-6.8,28.2µM*,1.3%,-6.4%
Cc1cccc(NS(=O)(=O)c2cn(C)c(=O)n(C)c2=O)c1C,.,-2.2%,-3.0,1.7%,7.0%,-2.3%
CCOC(=O)c1c(NC(=O)COc2ccc(F)cc2)sc2c1CCC(C)C2 (configuration not stated),.,2.2%,-2.4,-0.5%,-11.5%,.
CC1CCCC(C)N1C(=O)c1ccccc1Nc1ccc(SC(F)F)cc1 (configuration not stated),-6.2%,5.62µM*,6.0,-15.9%,-16.2%,1.0%
SMILES,p53 reactivator,GLP1R inv ag,LDHA inh,ClpP mod,HEK293 tox,GLP-1R agonist
CC1CC(C)(C)N(C(=O)CN2CCN(C)CC2)c2ccccc21 (configuration not stated),?,4.8%,-34.8*,-1.5%,8.0%,-2.0%
COc1ccc(CCNC(=O)c2cc(-c3ccc(C)cc3)nc3n[nH]c(-c4ccccc4)c23)cc1OC,.,3.5%,0.4,12.6µM*,12.5%,.
Cc1ccccc1/C=C/C12NC(=O)CN1c1ccccc1C2(C)C (configuration not stated),6.1%,?,-2.3,1.1%,-3.5%,1.3%
COc1ccc2oc(-c3ccccc3)c(C(N)=O)c2c1,4.2%,-10.6%,-2.4,31.6µM*,-21.2%,-12.0%
O=C(Nc1cccc(Cl)c1)Nc1nccs1,?,0.0%,0.0,-4.1%,?,2.7%
C=CCn1c(COc2cccc3ccc(C)nc23)nnc1SCC(=O)O,.,3.0%,1.2,35.5µM*,12.2%,1.5%
Cc1cc(NC(=O)c2cccc(COc3ccc(Br)cc3)c2)no1,19.5%,1µM*,-6.8,-1.4%,-34.6%,-2.7%
CC(=O)c1ccc(-c2ccc([C@H]3[C@@H]4C=CCC[C@@]4(C)C(=O)N3Cc3ccccc3)c(F)c2)cc1,10.4%,11.2µM*,-2.7,-6.2%,-5.4%,-5.8%
Cc1cc(C)c(S(=O)(=O)NCC(c2ccc(N(C)C)cc2)N2CCc3ccccc32)c(C)c1 (configuration not stated),.,2µM*,0.1,?,0.3%,.
CC(=O)OC[C@@H]1CN(Cc2ccccc2)C[C@H](n2cnc3c(NCC(C)C)ncnc32)O1,.,-5.3%,-4.7,-0.4%,-5.4%,17.3%
COc1ccc(-n2nc3cc(C)c(NC(=S)NC(=O)c4ccccc4C)cc3n2)cc1,?,10.0%,0.4,216.5%,3.5%,-3.8%
O=C(COC(=O)COc1ccc(Cl)cc1Cl)NC1CCS(=O)(=O)C1 (configuration not stated),3.2%,?,-11.5,-0.7%,0.7%,3.7%
CCCCCc1ccc(OCCCC[n+]2ccccc2)c(CCCCC)c1,-7.8%,6.31µM*,0.4,.,?,9.6%
Cc1ccc(C)c(OCc2cc(C(=O)N3CCN(c4ccccc4C)CC3C)no2)c1 (configuration not stated),-12.1%,2.51µM*,3.3,0.1%,7.6%,-7.2%
O=C(OCC#CCSc1nnc(-c2cccc3ccccc23)o1)c1ccco1,1.8%,8.9%,4.2,28.2µM*,2.7%,10.6%
FC(F)(F)c1cc(-c2ccccc2)nc(NCC2CCCO2)n1 (configuration not stated),-19.0%,?,15.5,-15.6%,-12.6%,5.8%
COc1ccc(Cc2nc(C(=O)Nc3ccccc3)cs2)cc1,28.8%,?,-2.9,31.6µM*,7.4%,5.8%

# High-throughput results deposited in PubChem BioAssay by National Center for Advancing Translational Sciences (NCATS).
